Where “and” joins values, the source holds several entries; their conditions need not be identical. Equal values may be shown once. Inconclusive results are not listed. Calls of active or inactive are those of the source. Calls follow the shape of the dose curve; as a rule, active = well fitted activation curve with a large enough effect; inconclusive = small, poorly fitted or top-dose-only effect; inactive = no such curve, though single readings can be large or run the other way.
What follows are compounds tested against Cellular tumor antigen p53 (Homo sapiens) (UniProt P04637) (assay: Primary qHTS for small molecule compounds that upregulate eGFP-tagged delta133p53alpha (in N-terminal) cells. (AID 2060322; also: nearly all actives have a fitted effect of over 75% in size;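 as to activation: series mostly up to about 56 µM; 0% = DMSO vehicle and 100% = reference activator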)). Conditions: NCI-H358 eGFP-delta133p53alpha fluorescence, 24 h; activation: stronger effect = higher value.
Chain of Cellular tumor antigen p53 (Homo sapiens) (P04637 whole entry, looked up): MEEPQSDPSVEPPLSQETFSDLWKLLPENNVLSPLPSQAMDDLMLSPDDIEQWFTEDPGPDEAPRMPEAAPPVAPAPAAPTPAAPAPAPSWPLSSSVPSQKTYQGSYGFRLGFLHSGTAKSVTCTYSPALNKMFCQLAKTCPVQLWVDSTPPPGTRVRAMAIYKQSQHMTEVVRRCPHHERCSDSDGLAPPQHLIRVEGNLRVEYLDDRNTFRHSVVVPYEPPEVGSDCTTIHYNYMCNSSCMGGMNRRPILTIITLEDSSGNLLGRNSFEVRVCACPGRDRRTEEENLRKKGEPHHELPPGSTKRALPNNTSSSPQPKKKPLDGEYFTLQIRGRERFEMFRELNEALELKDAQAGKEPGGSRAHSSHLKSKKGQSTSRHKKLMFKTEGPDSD
Outline: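 NCI-H358 cells pre-induced 24 h with 10 ng/ml doxycycline to express N-terminal eGFP-delta133p53alpha, then dosed 24 h at 37C without doxycycline; fixed, Hoechst-stained, GFP intensity by laser scanning cytometry, normalized to DMSO (0%) and 57.5 uM 5-azacytidine (100%).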
Potency is read from the fitted curve at half-maximal effect.

| Structure (SMILES) | activation | Potency |
| --- | --- | --- |
| Oc1ccccc1-c1ccccc1 | 10% (inactive) | – |
| CN(C)CCc1ccc(O)cc1 | -14.3% (inactive) and -6.21% (inactive) | – |
| CC[N+]1(C)CCCC(OC(=O)C(O)(c2ccccc2)c2ccccc2)C1 (centres undefined) | 8.47% (inactive) | – |
| O=[N+]([O-])c1cc([N+](=O)[O-])c2ccccc2c1 | -5.02% (inactive) | – |
| C=C[C@@H]1CN2CCC1C[C@H]2[C@H](O)c1ccnc2ccccc12 (some centres undefined) | -4.83% (inactive) | – |
| CCOC(C(=O)OCCN(C)C)(c1ccccc1)c1ccccc1 | -3.95% (inactive) | – |
| Fc1cc(Br)ccc1CBr | -29.9% (inactive) | – |
| C[C@H]1CNCCc2ccc(Cl)cc21 | -8.37% (inactive) | – |
| COC(=O)C(Cl)C(=O)OC | -13.4% (inactive) | – |
| CC(O)CN1CCN(CC(=O)[O-])CCN(CC(=O)[O-])CCN(CC(=O)[O-])CC1.[Gd+3] (centres undefined) | -12.6% (inactive) | – |
| CC(C)NCC(O)c1ccc([N+](=O)[O-])cc1 (centres undefined) | 16.4% (inactive) | – |
| Nc1ccc(Cl)cc1N | – | 22.4 µM (active) |
| CCS(=O)(=O)C(C)(C)S(=O)(=O)CC | -5.86% (inactive) | – |
| CC(O)=C(C#N)C(=O)Nc1cc(Br)ccc1Br | 1.6% (inactive) | – |
| CC(C)(O)C(Cl)(Cl)Cl | -9.6% (inactive) | – |
| CC(CC(C#N)(c1ccccc1)c1ccccc1)N(C)C (centres undefined) | 24.3% (inactive) | – |
| CC1NCCOC1c1ccccc1 (centres undefined) | 9.6% (inactive) | – |
| CCc1ccc(C2CCNCC2)cc1 | 20.9% (inactive) | – |
| CO/C=C(/C(=O)OC)c1ccccc1Oc1cc(Oc2ccccc2C#N)ncn1 | -36.8% (inactive) | – |
| CC1=C2[C@H]3OC(=O)[C@@H](C)[C@@H]3CC[C@@]2(C)C=CC1=O | 11.7% (inactive) | – |

| Structure (SMILES) | activation | Potency |
| --- | --- | --- |
| C[C@@]12OC(=O)[C@]1([C@@H](O)[C@@H]1C=CCCC1)NC(=O)[C@H]2CCCl | – | 2.73 µM (active) |
| C[C@H]1CCCC=CC2C[C@H](O)C[C@@H]2[C@H](O)C=CC(=O)O1 (some centres undefined) | 23.5% (inactive) | – |
| CC(C)(C)NCC(O)c1cc(Cl)c(N)c(Cl)c1 (centres undefined) | -6.21% (inactive) | – |
| N#C[C@H](O[C@@H]1O[C@H](CO[C@@H]2O[C@H](CO)[C@H](O)[C@H](O)[C@H]2O)[C@H](O)[C@H](O)[C@H]1O)c1ccccc1 | 6.64% (inactive) | – |
| C=CCC1([C@H](C)CCC)C(=O)NC(=O)NC1=O | 7.34% (inactive) | – |
| COc1cc(OC)c(OC)cc1C=O | 5.76% (inactive) | – |
| CCC(CC)(CNC(=O)CCCO)c1cccc(OC)c1 | 16.7% (inactive) | – |
| CC1(C)CC/C(=C/c2ccc(Cl)cc2)C1(O)Cn1cncn1 (centres undefined) | 2.51% (inactive) | – |
| C[C@]12CC[C@H]3[C@@H](CCC4=CC(=O)CC[C@@H]43)[C@@H]1CC[C@@H]2OC(=O)CCC1CCCCC1 | -13% (inactive) | – |
| COc1cc(CC(C)N)c(OC)cc1Br (centres undefined) | 43.5% (inactive) | – |
| O=C1CN2CCOC2(c2ccccc2Cl)c2cc(Cl)ccc2N1 (centres undefined) | 14.2% (inactive) | – |
| C=CCN1CC[C@]23CCCC[C@H]2[C@H]1Cc1ccc(O)cc13 | -6.69% (inactive) | – |
| CCOP(=S)(OCC)O/N=C(\C#N)c1ccccc1 | -18.6% (inactive) | – |
| COc1cc(C[C@@H](C)N)c(OC)cc1Br | -17.5% (inactive) | – |
| ClCCN1CCCC1 | 4.18% (inactive) | – |
| O=C(O)COc1nc(Cl)c(Cl)cc1Cl | 6.21% (inactive) | – |
| CC(=CCCC1=CCC(C2=CC(=O)OC2O)OC1O)CCC1=C(C)CCCC1(C)C (centres undefined) | 16.4% (inactive) | – |
| CC(=O)C1CCOC1=O (centres undefined) | -9.21% (inactive) | – |
| CC(C(O)c1ccccc1)N(C)C/C=C/c1ccccc1 (centres undefined) | -4.18% (inactive) | – |
